# Reference: PubChem BioAssay (NCATS)
# Assay: High-throughput drug toxicity screening in the BPDCN cell line Cal-1 (AID 1224825)
# Conditions: Cal-1 BPDCN cell viability, qHTS; at 45.8 µM (top of the series) unless noted
# How it was run: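 Exponentially growing Cal-1 cells, 500 per well in phenol red-free RPMI with 10% FBS, were exposed to compounds for 48 h at 37 °C, 5% CO2. Viability was read by CellTiter-Glo luminescence and normalised to DMSO (100%) and 9.2 uM bortezomib (0%).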
row,Structure (SMILES),viability (% of control)
1,N=C(N)c1ccc2cc(OC(=O)c3ccc(N=C(N)N)cc3)ccc2c1,102%
2,CNC[C@H](O)c1ccc(O)c(O)c1,79.5% [at 92.2 µM]
3,Nc1nc(OCc2ccccc2)c2[nH]cnc2n1,39.4%
4,O=C(NOCC1CC1)c1ccc(F)c(F)c1Nc1ccc(I)cc1Cl,7.67%
5,CCC[C@@H]1C[C@@H](C(=O)N[C@@H]([C@H]2O[C@H](SC)[C@H](O)[C@@H](O)[C@H]2O)[C@@H](C)O)N(C)C1,114%
6,CN(C)C(=O)COC(=O)Cc1ccc(OC(=O)c2ccc(N=C(N)N)cc2)cc1,104%
7,CC1(C)NC(=O)N(c2ccc([N+](=O)[O-])c(C(F)(F)F)c2)C1=O,105%
8,Cc1cc(C2CCCCC2)n(O)c(=O)c1,5.31%
9,CCCCN(CCCC)CCC(O)c1cc2c(Cl)cc(Cl)cc2c2cc(C(F)(F)F)ccc12 (configuration not stated),64.8%
10,COc1ccc(C2(C#N)CCC(C(=O)O)CC2)cc1OC1CCCC1 (configuration not stated),87.2%
11,NC(=NCc1ccccc1)NC(=O)c1nc(Cl)c(N)nc1N,133%
12,Cn1c(NCCN(CCO)CCCc2ccc([N+](=O)[O-])cc2)cc(=O)n(C)c1=O,67.6%
13,CC(=O)N1CCN(c2ccc(OC[C@H]3CO[C@](Cn4ccnc4)(c4ccc(Cl)cc4Cl)O3)cc2)CC1,22.2%
14,COc1cc2nc(N3CCN(C(=O)C4CCCO4)CC3)nc(N)c2cc1OC (configuration not stated),88.2%
15,O=c1c(O)c(-c2ccc(O)cc2O)oc2cc(O)cc(O)c12,84.9%
16,O=C(CCc1ccc(O)cc1)c1c(O)cc(O)cc1O,41.1%
17,CC(=O)O[C@H]1C(=O)[C@@]2(C)C([C@H](OC(=O)c3ccccc3)[C@]3(O)C[C@H](OC(=O)[C@H](O)[C@@H](NC(=O)c4ccccc4)c4ccccc4)C(C)=C1C3(C)C)[C@]1(OC(C)=O)CO[C@@H]1C[C@@H]2O (some centres not stated),12.8%
